10 molecules from PubChem BioAssay (NCATS) can be followed below.

Assay [1] has as its target Cellular tumor antigen p53 (Homo sapiens) (UniProt P04637). Kind of assay: Primary qHTS for small molecule compounds that upregulate eGFP-tagged delta133p53alpha (in N-terminal) cells. (AID 2060322). Further: nearly all actives have a fitted effect of over 75% in size.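 On activation: cells pre-induced with doxycycline then dosed without doxycycline; 0% = DMSO vehicle and 100% = reference activator.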 The settings on record: NCI-H358 eGFP-delta133p53alpha fluorescence, 24 h; activation: hits give high values. An outline of the steps:
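NCI-H358 cells pre-induced 24 h with 10 ng/ml doxycycline for eGFP-delta133p53alpha, plated dox-free and exposed 24 h at 37C to titrated compounds. Fixed, Hoechst-stained; gated GFP peak intensity by laser scanning cytometry, normalized to DMSO (0%) and 57.5 uM 5-azacytidine (100%).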
Background: qHTS replaces the single test concentration by a dilution series.

Assay [2] can be described thus: BET inhibitor-based combinations targeting novel dependencies in MECOM-rearranged (r) AML: OCI-AML3 cell line (AID 2202232). Further: nearly all actives have a fitted effect of over 35% in size. The settings on record: CellTiter-Glo luminescence, 48 h; Potency: OCI-AML3 viability; series mostly up to 46 µM. An outline of the steps: (§1)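 Cells were plated at 500 per well and exposed to an 11-point dose series of each drug for 48 hr. Viability was measured by CellTiter-Glo luminescence, normalized to DMSO and empty-well controls, and summarized as AUC and per-cell-line Z-AUC.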
(Cellular ATP, detected with luciferase, serves as a proxy for viable cell number.)

The nature of assay [3]: BET inhibitor-based combinations targeting novel dependencies in MECOM-rearranged (r) AML: HNT-34 cell line (AID 2202234). Further: nearly all actives have a fitted effect of over 35% in size. The settings on record: HNT-34 AML viability, CellTiter-Glo luminescence, 48 h; series mostly up to 46 µM. In a few lines:
(§2)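 Activity is given as area under the curve and as Z-AUC, mean-centred within each cell line. It comes from 11-point dose curves normalized to DMSO and empty wells. CellTiter-Glo luminescence was read after 48 hr drug exposure of 500 cells/well.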

Assay [4] can be described thus: BET inhibitor-based combinations targeting novel dependencies in MECOM-rearranged (r) AML: UCSD-AML1 cell line (AID 2202235). Further: nearly all actives have a fitted effect of over 40% in size. The settings on record: UCSD-AML1 AML cells viability, CellTiter-Glo, 48 h; series mostly up to 46 µM. In a few lines: as §2
A short description of assay [5]: BET inhibitor-based combinations targeting novel dependencies in MECOM-rearranged (r) AML: AML-191 cell line (AID 2202236; further: nearly all actives have a fitted effect of over 35% in size). The settings on record: AML-191 viability, CellTiter-Glo luminescence, 48 h; series mostly up to 46 µM. An outline of the steps:
as §1

Assay [6] is described as follows: BET inhibitor-based combinations targeting novel dependencies in MECOM-rearranged (r) AML: AML-194 cell line (AID 2202237; further: nearly all actives have a fitted effect of over 40% in size). The settings on record: AML-194 (MECOM-r AML) viability, CellTiter-Glo, 48 h; series mostly up to 46 µM. In a few lines:
as §1

Assay [7] is described as follows: BET inhibitor-based combinations targeting novel dependencies in MECOM-rearranged (r) AML: MV-4-11 cell line (AID 2202233). Further: nearly all actives have a fitted effect of over 45% in size. The settings on record: MV-4-11 AML viability, CellTiter-Glo luminescence, 48 h; series mostly up to 46 µM. An outline of the steps: as §2

Several values for one entry are separate records, joined by “and”; a condition that tells them apart may be missing. Equal entries are not always repeated. Results filed as inconclusive are left out. Values without a mark were called inactive. Activity calls are given as the source filed them. The call rests on the fitted dose curve; in most records, active means well fitted curve in the direction sought with a large enough effect; inconclusive means small, poorly fitted or top-dose-only effect, or another doubt; inactive means no such curve, though single readings can be large; an effect the other way counts as inactive or inconclusive.
Potency means the concentration at half of the fitted maximal effect.

Chain of Cellular tumor antigen p53 (Homo sapiens) (P04637 whole entry, looked up): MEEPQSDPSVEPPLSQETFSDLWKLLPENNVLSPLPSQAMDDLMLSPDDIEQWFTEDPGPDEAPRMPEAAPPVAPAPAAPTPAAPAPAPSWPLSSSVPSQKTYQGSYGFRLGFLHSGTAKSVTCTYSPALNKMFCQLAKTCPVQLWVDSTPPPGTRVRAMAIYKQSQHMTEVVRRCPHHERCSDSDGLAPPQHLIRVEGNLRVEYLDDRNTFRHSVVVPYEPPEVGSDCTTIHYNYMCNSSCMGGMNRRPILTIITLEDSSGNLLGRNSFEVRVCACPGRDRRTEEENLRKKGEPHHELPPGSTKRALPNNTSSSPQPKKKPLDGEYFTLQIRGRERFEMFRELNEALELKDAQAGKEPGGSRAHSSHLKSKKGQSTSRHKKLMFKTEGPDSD

`Nc1nc(N)nc(-c2cc(Cl)ccc2Cl)n1`: the activation in assay [1] was 2.82% and 12%. Further, the Potency entry in assay [2], in assay [3], in assay [4], in assay [5] and in assay [6] was “inactive” in each case.
As to `COc1ccc(CC2=NN3C([C@@H](CCc4ccccc4)[C@@H](C)O)=NC(C)C3C(=O)N2)cc1OC` (stereo partly drawn), the activation in assay [1] was -13.9%. In addition, the Potency in assay [2] is 7.42 µM (active); in assay [3], 18.6 µM (active); in assay [5], 16.6 µM (active). Further, the Potency entry in assay [4] and in assay [6] was “inactive” in each case.
As for `CC(C)C(C)C=CC(C)C1CCC2C3=CC=C4CC(O)CCC4(C)C3CCC21C` (stereo not drawn), the activation in assay [1] was 11%. Moreover, the Potency result in assay [2], in assay [7], in assay [3], in assay [5] and in assay [6] was “inactive” throughout.
For the molecule `CCCCCCNC(=O)n1cc(F)c(=O)[nH]c1=O`, in assay [1], the activation was -29.9% and -7.59%. Moreover, the results for the Potency in assay [2], in assay [7] and in assay [4] were 1.86 µM (active), 1.66 µM (active) and 7.42 µM (active), respectively.
As for `CCN1CCN(C(=O)N[C@@H](C(=O)N[C@@H]2C(=O)N3C(C(=O)O)=C(CSc4nnnn4C)CS[C@H]23)c2ccc(O)cc2)C(=O)C1=O`, in assay [1], the activation was -7.34%. The Potency result in assay [2], in assay [7], in assay [3], in assay [4], in assay [5] and in assay [6] was “inactive” in each case.
Regarding `C[C@@H]1C(=O)O[C@H]2CC34[C@H]5C[C@@H](C(C)(C)C)C36[C@H](OC(=O)[C@@H]6O)O[C@@]4(C(=O)O5)[C@]21O` (stereo partly drawn), in assay [1], the activation is 14%. The Potency result in assay [2], in assay [7] and in assay [4] was “inactive” throughout.
On to `CC(=O)Oc1ccccc1C(=O)Nc1ncc([N+](=O)[O-])s1`, for which the activation in assay [1] is -2.09% and 33.3%. For the same molecule, the Potency in assay [2] is 18.6 µM (active); in assay [5], 20.9 µM (active).
For the molecule `CCN(c1ccccc1)c1cc(NC)[n+](C)c(C)n1`, in assay [1], the activation is 3.67%. Further, the Potency entry in assay [7], in assay [3], in assay [4], in assay [5] and in assay [6] was “inactive” in each case.
Consider `CC(C)(C)OC(=O)CN(Cc1ccc(Cl)cc1)Cc1ccc([N+](=O)[O-])s1`, for which the activation in assay [1] was -41.8%. Besides, in assay [2], the Potency was 7.42 µM (active). For the same molecule, the Potency result in assay [4], in assay [5] and in assay [6] was “inactive” throughout.
On to `COC[C@H](NC(=O)c1cnc(C)s1)C(=O)N[C@@H](COC)C(=O)N[C@@H](Cc1ccccc1)C(=O)[C@@]1(C)CO1`, for which the Potency is 17.2 µM (active) in assay [1]; 0.0833 µM (active) in assay [7]; 0.0934 µM (active) in assay [3]; 0.132 µM (active) in assay [4]; 0.186 µM (active) in assay [5]; 0.332 µM (active) in assay [6].
